Source: PubChem BioAssay AID504690 (Sanford-Burnham Center for Chemical Genomics, 2011)
In all, about 350,000 compounds went through this assay and about 2,700 (0.77%) were called active.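 The calls were made as follows: active = inhibition reaching at least a set limit at 20 µM in the primary screen (cut at about 59% in these data); inactive = the rest.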 Shown is part of a subset that was picked to be rich in actives.

system: glucose-6-phosphate dehydrogenase-6-phosphogluconolactonase (Plasmodium falciparum 3D7); experiment: PfG6PD enzyme inhibitors, primary screen, biochemical, fluorescence intensity, uHTS (AID 504690); details: PfGluPho enzyme, NADPH resazurin-diaphorase fluorescence; at 20 µM; hits give high values;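 also: 0% = DMSO wells with substrate and 100% = DMSO wells lacking glucose-6-phosphate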

Compound	inhibition
COc1ccc(C(C)NC(=O)C2CCCC2)cc1 (stereo not given)	-12.4% (inactive)
COc1ccc2c(c1)c(=Cc1ccc(N(C)C)cc1)c1cc(-c3ccccc3)[n+](C)n12	70% (active)
CN(Cc1ccco1)S(=O)(=O)c1nnc(NC(=O)c2ccccc2)s1	58.2% (inactive)
CCN(C(=O)CSc1nnc(-c2ccncc2)o1)c1ccccc1	-2.03% (inactive)
COc1cc2c(C(=O)N(C)c3cc(Cl)ccc3OC)cn(C)c(=O)c2cc1OC	-11.9% (inactive)
CN(C)CCCNC(=S)N1CCN(c2nc(-c3ccccc3)cs2)CC1	7.81% (inactive)
C[n+]1cccc(C(=O)O)c1	-8.19% (inactive)
Cc1cccc(C(=O)Nc2nnc(S(=O)(=O)N3CCCCCC3)s2)c1	95.7% (active)
CC(=O)c1c(C)[nH]c(=S)c(C#N)c1-c1ccc(F)cc1	36.1% (inactive)
O=C(COC(=O)c1ccc([N+](=O)[O-])o1)NC12CC3CC(CC(C3)C1)C2	23.2% (inactive)
C[C@@H]1CCCCO[C@H](CN(C)Cc2ccccc2)[C@@H](C)CN([C@H](C)CO)C(=O)c2cc(NS(=O)(=O)c3ccc(Cl)cc3)ccc2O1	36.3% (inactive)
COC(=O)c1sc(N2CCN(Cc3ccccc3)CC2)nc1N	-11.2% (inactive)
Cc1ccc(-n2c(N)c(C(=O)N3CCOCC3)sc2=S)c(C)c1	-1.21% (inactive)
O=C1CC(C(F)(F)C(F)(F)C(F)(F)C(F)(F)F)=Nc2ccccc2N1	6.19% (inactive)
COc1ccc(-c2nn(-c3ccccc3)cc2C(=O)Nc2nccs2)cc1OC	32.2% (inactive)
COc1ccc(COC(=O)c2ccc(Cl)c(S(=O)(=O)N3CCOCC3)c2)cc1F	20.9% (inactive)
Cc1cccc(OCC(=O)NCC(=O)N/N=C/c2ccc(N(C)C)cc2)c1	17.1% (inactive)
O=C1CSC(=S)N1c1ccc(O)cc1	-5.81% (inactive)
CCOC(=O)C1CCCN(CCSc2ccc(C)cc2)C1 (stereo not given)	-1.97% (inactive)
OCC[C@H]1C[C@H](O)[C@@H](O)[C@]2(Cc3ccccc3CO2)O1	0.59% (inactive)
CCOC(=O)N1CCN(Cc2nc(Cc3cccc(C(F)(F)F)c3)no2)CC1	-8.4% (inactive)
COCCN1C=C2C(=O)C(C)(OC(=O)C3CCCC3)C(=O)C=C2C=C1c1ccsc1 (stereo not given)	72.5% (active)
COc1ccc(CCC(=O)N2CCN(S(=O)(=O)c3ccc(OC)cc3)CC2)cc1	-10.5% (inactive)

Compound	inhibition
CCOC(=O)c1c(C)[nH]c(C)c1C(=O)CSc1nc(N)cc(N)n1	9.63% (inactive)
COc1ccc(-n2cnc3cc(NCc4ccco4)ccc32)cc1	23.7% (inactive)
Cc1cc(OCC(=O)Nc2nccs2)c2c(C)c(C)c(=O)oc2c1	0.15% (inactive)
O=C(NC1=CC(=O)c2ccccc2C1=O)c1ccccc1	80.4% (active)
O=C(COC(=O)Cc1ccc(Cl)cc1Cl)NCc1ccco1	-17.6% (inactive)
COc1ccc(CCn2c(NCCCN3CCOCC3)nc3c2c(=O)[nH]c(=O)n3C)cc1	5.12% (inactive)
O=C(NCc1cccnc1)c1ccc(CS(=O)(=O)c2ccc(Br)cc2)o1	-4.96% (inactive)
O=C(CN1CCOCC1)Nc1ccccc1	-18.6% (inactive)
COc1ccc(-c2nn(-c3ccccc3)cc2/C=N/Nc2ccccn2)cc1OC	70.3% (active)
COc1ccc2cc1Oc1ccc(cc1)C[C@H]1c3cc(c(OC)cc3CCN1C)Oc1c(O)c(OC)cc3c1[C@H](C2)N(C)CC3	10.2% (inactive)
COc1c(O)cccc1-c1nnn(CCC(=O)OCC(=O)c2ccccc2)n1	6.47% (inactive)
O=C(COC(=O)/C(=C/c1cccs1)c1cccs1)NCc1ccccc1Cl	-3.87% (inactive)
COc1ccc(Cl)cc1NC(=O)CCS(=O)(=O)c1ccc(Br)cc1	43% (inactive)
Cc1ccc(OCC(=O)NC(C)c2ccccc2)c([N+](=O)[O-])n1 (stereo not given)	-11.2% (inactive)
Cc1ccc(-c2cn3cc(C)ccc3n2)cc1	104% (active)
O=C(C1CCN(S(=O)(=O)c2ccc(Br)s2)CC1)N1CCN(C2CCCCC2)CC1	3.65% (inactive)
CCc1nnc(NC(=O)CSc2nc3c(c(=O)n2-c2ccccc2OC)SCC3)s1	43% (inactive)
CC1(C)NC(=O)N(CC(=O)N2CCN(S(=O)(=O)c3ccccc3F)CC2)C1=O	-13.8% (inactive)
O=C(O)C1CCCCC1C(=O)N1CCN(S(=O)(=O)c2ccc(F)cc2)CC1 (stereo not given)	-3.01% (inactive)
O=C(CSc1cccc2cccnc12)N/N=C/c1cccnc1	63.5% (active)
CC(Sc1nnc(COc2ccccc2)n1-c1ccccc1)C(=O)O (stereo not given)	-12.2% (inactive)
CCN(C(=O)CSc1nnc(-c2ccc(OC(F)F)cc2)n1N)C1CCS(=O)(=O)C1 (stereo not given)	-3.99% (inactive)
CSc1ccc(S(=O)(=O)N2CCC(C(=O)NCc3ccncc3)CC2)cc1	-30.2% (inactive)

Compound	inhibition
O=C(NC1CCCC1)C(c1ccc(N2CCOCC2)cc1)N(C(=O)c1ccco1)c1ccccc1F (stereo not given)	1.31% (inactive)
CC12CCCCC1=CC(=O)CC2 (stereo not given)	10.3% (inactive)
CCc1cc(C(N)=O)c(NC(=O)c2ccc(OC)cc2)s1	63.8% (active)
Cn1c(N)cc(=O)n(C)c1=S	-4.84% (inactive)
O=[N+]([O-])c1ccc(C=Nc2ccc(Cl)cc2Cl)s1	76.4% (active)
COc1ccc(Nc2ccc3ccccc3c2)cc1	53.2% (inactive)
O=c1[nH]c(/C=C\c2cccc(C(F)(F)F)c2)nc(O)c1[N+](=O)[O-]	1.8% (inactive)
O=C(N/N=C\c1cccc(Br)c1)c1ccccc1-n1cccc1	77.6% (active)
CC1(c2ccccc2)NC(=O)N(CC(=O)N2CC(=O)Nc3ccccc32)C1=O (stereo not given)	4.26% (inactive)
CC(C)n1cnc2c(NCc3ccccc3)cc(OCC3CCN(C)CC3)cc21	65.4% (active)
Cc1ccc(-n2c(-c3ccc(Cl)cc3)n[nH]c2=S)cc1	39.8% (inactive)
COc1ccc(CCN=C2SCC(=O)N2Cc2ccccc2)cc1OC	-8.19% (inactive)
CCOC(=O)c1ccccc1CN1C(=O)c2ccccc2S1(=O)=O	-6.44% (inactive)
Cc1ccc(C(O)P(=O)(OC(C)C)c2ccc(N(C)C)cc2)cc1 (stereo not given)	-15% (inactive)
CCC(C)NCCOCCOc1ccc(Br)cc1C (stereo not given)	-3.69% (inactive)
COc1ccc(OCc2nnc3n2N=C(c2ccccc2)C(CC(=O)O)S3)cc1 (stereo not given)	88.1% (active)
COc1ccc(CN2CCCC(C(=O)N3CCCCC3)C2)cc1 (stereo not given)	0.72% (inactive)
Cc1ccc(-c2cc(C(=O)NCc3cn(C)nc3C)c3cc(Br)ccc3n2)cc1	3.11% (inactive)
COc1cc(C2CC(=O)N3CN(Cc4ccccc4)CSC3=C2C#N)ccc1OCc1ccccc1 (stereo not given)	61.5% (active)
CC(=O)Nc1nc2c(s1)C(=O)NCC(C)(C)C2	-8.85% (inactive)
O=C(CCC(=O)OCC(F)(F)C(F)F)NCc1ccccc1	1.98% (inactive)
Cc1cc(N)n2nc(-c3ccc(C(C)(C)C)cc3)cc2n1	84.5% (active)
CSc1ccc(CCNC(=O)C2CCN(c3nnc(-n4cccc4)s3)CC2)cc1	-2.74% (inactive)

Compound	inhibition
Cc1ccc(Nc2nc(CSc3nnnn3-c3ccccc3)cc(=O)[nH]2)cc1	2.74% (inactive)
C/C(=N/NC(=O)C1COc2ccccc2O1)c1ccco1 (stereo not given)	-17.2% (inactive)
CCc1cccc(NC(=S)N(CCN(C)C)C2CCN(C(C)C)CC2)c1	-1.59% (inactive)
FC(F)(F)C1CCCN(c2nsc3ccccc23)C1 (stereo not given)	110% (active)
Cn1c(-c2sccc2OCc2cccc(C(F)(F)F)c2)n[nH]c1=S	65.3% (active)
COc1ccc(NC(=O)CCC(=O)Nc2nnc(C3CCCCC3)s2)cc1	-7.47% (inactive)
CN(C)N(C)C(=O)C(O)(c1ccccc1)c1ccccc1	-19.5% (inactive)
O=C(N/N=C/c1cccc(Br)c1)c1ccc(N2CCCC2=O)cc1	9.79% (inactive)
O=C(COc1ccccc1)Nc1nonc1NC(=O)COc1ccccc1	71.2% (active)
Cc1cccc(C)c1NC(=O)C1CCCN1C(=O)OC(C)(C)C (stereo not given)	-0.36% (inactive)
CN(Cc1ccccc1)S(=O)(=O)c1nnc(NC(=O)c2ccccc2F)s1	27.5% (inactive)
CCCC[C@H]1COCCS(=O)(=O)N1Cc1cccc(Cl)c1	14% (inactive)
O=C(O)C1CCCN1c1nc(Cl)ccc1[N+](=O)[O-] (stereo not given)	26.3% (inactive)
Nc1ccc2[nH]c(=S)sc2c1	74.7% (active)
CCOc1ccc(NC(=O)c2cc(C)nc3ccccc23)cc1	6.27% (inactive)
COCCNC(=O)CSc1nc(N)c(NC(=O)c2ccco2)c(=O)[nH]1	3.96% (inactive)
CCCOC1CCCN(C(=O)c2cc(COc3cncc(Cl)c3)on2)C1 (stereo not given)	3.11% (inactive)
CCOc1ccc(NS(=O)(=O)c2ccc(Cl)c(C(=O)N(C)Cc3cccnc3)c2)cc1	-26.1% (inactive)
Cc1ccc(SC(C)C(=O)NCc2ccc(F)cc2)cc1 (stereo not given)	0.13% (inactive)
O=C(CN(CC1CCCO1)C(=O)CNS(=O)(=O)c1ccc(F)cc1)NCc1ccco1 (stereo not given)	9.81% (inactive)
Cc1ccc(C)c(NS(=O)(=O)c2c(C)[nH]c(C)c2C(=O)N2CCCCC2)c1	-16.2% (inactive)
